The target in experiment [1] is Ferritin light chain (Equus caballus) (UniProt P02791). The experiment is described as follows: qHTS Validation Assay for Identification of Novel General Anesthetics (AID 2323). Further: series mostly up to about 77 µM. In outline:
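Horse-spleen apoferritin (10 uM) in PBS with 50% saturated 1-aminoanthracene; compounds pin-transferred, 10 min at room temperature. Fluorescence read at 380/535 nm, normalized to free 1-AMA and 1-AMA/apoferritin values; four-parameter Hill fit.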
(qHTS replaces the single test concentration by a dilution series.)

The target in experiment [2] is ATP-dependent DNA helicase Q1 (Homo sapiens) (UniProt P46063). The experiment is described as follows: qHTS Validation Assay for Inhibitors of RecQ-Like Dna Helicase 1 (RECQ1) (AID 2353). In a few lines:
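50 nM RECQ1T1 preincubated 15 min with compound in Tris pH 8.0 buffer with MgCl2, DTT, Tween-20 and 2.5 ug/ml poly(dI-dC); started with 200 nM TAMRA/BHQ-2 forked duplex and 2 mM ATP. Unwinding read as fluorescence (525/598 nm), two reads 2 h apart.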

A short description of experiment [3]: High Content Imaging Cell-Based qHTS for Inhibitors of the mTORC1 Signaling Pathway in MEF (Tsc2-/-, p53-/-) Cells (AID 2666). In a few lines: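 Phospho-rpS6 (Ser235/236) immunofluorescence, normalized and scored as % positive cells using rapamycin and DMSO controls, was read in empty-vector Tsc2-/-, p53-/- MEFs after 24 h compound exposure at 37 C; propidium iodide counted cells.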

The nature of experiment [4]: High Content Imaging Cell-Based qHTS for Inhibitors of the mTORC1 Signaling Pathway in MEF Cells (AID 2667).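 Further: Tsc2-/- p53-/- MEFs stably re-expressing wild-type Tsc2 exposed 24 h; series mostly up to about 38 µM.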 In outline:
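WT MEFs (Tsc2-/-, p53-/- re-expressing Tsc2), in DMEM + 10% FBS, were treated with compound for 24 h at 37 C. Cells were then fixed and stained for phospho-rpS6 Ser235/236 with propidium iodide as cell count. Values are % positive cells, with thresholds set against rapamycin-treated cells.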

A short description of experiment [5]: Cytometry Cell-Based qHTS for Inhibitors of the mTORC1 Signaling Pathway in MEF cells (AID 2668).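 Further: Tsc2-/- p53-/- mouse embryonic fibroblasts stably re-expressing wild-type Tsc2; percent cells positive for phospho-rpS6 Ser235/236 relative to propidium iodide stain; series mostly up to about 38 µM.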 In a few lines: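 MEFs (Tsc2-/-, p53-/- stably expressing WT Tsc2) treated 24 h at 37 degree Celsius, fixed, stained with Alexa-488 anti-phospho-rpS6 Ser235/236 and propidium iodide; Acumen laser scanning. Reported as % positive cells, phospho-S6 normalized to PI.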

The nature of experiment [6]: Validation screen for small molecules that induce DNA re-replication in MCF 10A normal breast cells (AID 463097). Further: nearly all actives have a fitted effect of over 60% in size. Further: potency means the concentration at half of the fitted maximal effect. In a few lines:
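MCF 10A cells exposed to compound 48 hr at 37 C, 5% CO2, then Hoechst-stained 40 min. Laser-scanning imaging of nuclear DNA content (405 nm ex, 500-530 nm em); re-replication scored as rise in nuclei with elevated fluorescence intensity.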

The target of experiment [7] is Ubiquitin carboxyl-terminal hydrolase 2 (Homo sapiens) (UniProt O75604). Description: qHTS Validation Assay for Inhibitors of Ubiquitin-specific Protease USP2a Using CHOP2 as the Reporter (AID 463106). In outline:
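USP2 core (10 nM final) was preincubated with compound 30 min at RT in pH 8.0 Tris/CaCl2/beta-ME/CHAPS buffer. Ub-CHOP2 and reporter substrate (25 nM final each) were then added, with fluorescence (Ex 485/Em 531) read after 60 min. Data were normalized to NEM full inhibition and fitted to concentration-response curves.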

Experiment [8] has as its target DNA polymerase III PolC-type (Bacillus subtilis (strain 168)) (UniProt P13267). The experiment is described as follows: qHTS Validation Assay for the Inhibitors of DNA Replication in Gram-Positive Bacteria (AID 485295).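 Further: PicoGreen fluorescence of double-stranded DNA made on primed circular M13 template; series mostly up to about 57 µM.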 In outline:
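Reconstituted B. subtilis Pol III holoenzyme (PolC, beta clamp, SSB, primase) preincubated with compound, then M13Gori single-stranded circular template with dNTPs/NTPs added; room temperature reaction. Stopped with EDTA/PicoGreen; dsDNA fluorescence read, EDTA as full-inhibition control.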

Experiment [9] deals with Tumor susceptibility gene 101 protein (Homo sapiens) (UniProt Q99816). The experiment is described as follows: qHTS Validation Assay for Iinhibitors of HIV-1 Budding by Blocking the Interaction of PTAP/TSG101 (AID 485342; calls by dose curve). In outline:
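Tsg101 binding domain (10 uM) with FITC-labeled PTAP peptide (50 nM) in HEPES pH 7.5 buffer, 20 min at r.t. with compounds. Binding measured by fluorescence polarization.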

Experiment [10] deals with RecQ-like DNA helicase BLM (Homo sapiens) (UniProt P54132). The experiment is described as follows: qHTS Validation Assay for Inhibitors of Bloom's syndrome helicase (BLM) (AID 2364). Further: potency means the concentration at half of the fitted maximal effect. In a few lines: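 50 nM BLM preincubated 15 min at room temperature with compound in pH 8.0 Tris buffer containing 2.5 ug/ml poly(dI-dC); started with 200 nM TAMRA/BHQ-2 forked duplex and 2 mM ATP (final). Unwinding read as TAMRA fluorescence increase, two reads 2 h apart.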

Results filed as inconclusive are left out. Calls of active or inactive are those of the source. Unless noted, the call rests on the fitted dose curve; in most records, active means well fitted curve in the direction sought with a large enough effect; inconclusive means small, poorly fitted or top-dose-only effect, or another doubt; inactive means no such curve, though single readings can be large; an effect the other way counts as inactive or inconclusive.

Ubiquitin carboxyl-terminal hydrolase 2 (Homo sapiens), sequence (O75604 whole entry, looked up): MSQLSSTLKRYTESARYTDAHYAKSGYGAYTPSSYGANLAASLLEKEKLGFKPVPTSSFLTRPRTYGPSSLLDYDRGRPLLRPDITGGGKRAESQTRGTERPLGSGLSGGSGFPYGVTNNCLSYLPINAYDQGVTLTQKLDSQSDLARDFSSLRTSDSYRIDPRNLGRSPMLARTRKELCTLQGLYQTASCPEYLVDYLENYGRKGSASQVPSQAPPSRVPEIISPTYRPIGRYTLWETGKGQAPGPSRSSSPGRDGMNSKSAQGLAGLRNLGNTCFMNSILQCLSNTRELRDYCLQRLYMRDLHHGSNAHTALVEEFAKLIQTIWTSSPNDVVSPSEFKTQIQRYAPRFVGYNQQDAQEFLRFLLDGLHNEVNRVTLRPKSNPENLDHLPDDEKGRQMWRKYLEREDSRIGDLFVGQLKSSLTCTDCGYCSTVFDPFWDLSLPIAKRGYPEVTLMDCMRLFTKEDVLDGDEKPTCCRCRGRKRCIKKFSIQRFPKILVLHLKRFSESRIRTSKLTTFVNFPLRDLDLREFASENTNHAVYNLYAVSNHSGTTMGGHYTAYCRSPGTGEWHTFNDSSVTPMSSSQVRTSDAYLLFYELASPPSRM
ATP-dependent DNA helicase Q1 (Homo sapiens), sequence (P46063 whole entry, looked up): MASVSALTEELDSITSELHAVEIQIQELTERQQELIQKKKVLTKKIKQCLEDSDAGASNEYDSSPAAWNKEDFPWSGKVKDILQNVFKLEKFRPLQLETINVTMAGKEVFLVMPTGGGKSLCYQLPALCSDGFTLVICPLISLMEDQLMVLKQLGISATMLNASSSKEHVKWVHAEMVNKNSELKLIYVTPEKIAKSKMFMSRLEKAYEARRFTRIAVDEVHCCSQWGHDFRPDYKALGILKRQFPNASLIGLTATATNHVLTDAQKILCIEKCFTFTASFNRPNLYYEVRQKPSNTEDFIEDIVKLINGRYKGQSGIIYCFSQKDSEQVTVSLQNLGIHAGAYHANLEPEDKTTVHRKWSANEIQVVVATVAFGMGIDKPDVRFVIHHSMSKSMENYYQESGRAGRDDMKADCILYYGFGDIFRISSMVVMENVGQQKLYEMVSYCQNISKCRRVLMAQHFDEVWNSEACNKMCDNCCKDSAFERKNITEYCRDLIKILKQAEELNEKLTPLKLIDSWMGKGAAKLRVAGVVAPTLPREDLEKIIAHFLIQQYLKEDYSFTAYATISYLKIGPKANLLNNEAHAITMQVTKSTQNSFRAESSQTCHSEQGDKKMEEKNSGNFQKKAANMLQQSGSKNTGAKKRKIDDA
DNA polymerase III PolC-type (Bacillus subtilis (strain 168)), sequence (P13267 whole entry, looked up): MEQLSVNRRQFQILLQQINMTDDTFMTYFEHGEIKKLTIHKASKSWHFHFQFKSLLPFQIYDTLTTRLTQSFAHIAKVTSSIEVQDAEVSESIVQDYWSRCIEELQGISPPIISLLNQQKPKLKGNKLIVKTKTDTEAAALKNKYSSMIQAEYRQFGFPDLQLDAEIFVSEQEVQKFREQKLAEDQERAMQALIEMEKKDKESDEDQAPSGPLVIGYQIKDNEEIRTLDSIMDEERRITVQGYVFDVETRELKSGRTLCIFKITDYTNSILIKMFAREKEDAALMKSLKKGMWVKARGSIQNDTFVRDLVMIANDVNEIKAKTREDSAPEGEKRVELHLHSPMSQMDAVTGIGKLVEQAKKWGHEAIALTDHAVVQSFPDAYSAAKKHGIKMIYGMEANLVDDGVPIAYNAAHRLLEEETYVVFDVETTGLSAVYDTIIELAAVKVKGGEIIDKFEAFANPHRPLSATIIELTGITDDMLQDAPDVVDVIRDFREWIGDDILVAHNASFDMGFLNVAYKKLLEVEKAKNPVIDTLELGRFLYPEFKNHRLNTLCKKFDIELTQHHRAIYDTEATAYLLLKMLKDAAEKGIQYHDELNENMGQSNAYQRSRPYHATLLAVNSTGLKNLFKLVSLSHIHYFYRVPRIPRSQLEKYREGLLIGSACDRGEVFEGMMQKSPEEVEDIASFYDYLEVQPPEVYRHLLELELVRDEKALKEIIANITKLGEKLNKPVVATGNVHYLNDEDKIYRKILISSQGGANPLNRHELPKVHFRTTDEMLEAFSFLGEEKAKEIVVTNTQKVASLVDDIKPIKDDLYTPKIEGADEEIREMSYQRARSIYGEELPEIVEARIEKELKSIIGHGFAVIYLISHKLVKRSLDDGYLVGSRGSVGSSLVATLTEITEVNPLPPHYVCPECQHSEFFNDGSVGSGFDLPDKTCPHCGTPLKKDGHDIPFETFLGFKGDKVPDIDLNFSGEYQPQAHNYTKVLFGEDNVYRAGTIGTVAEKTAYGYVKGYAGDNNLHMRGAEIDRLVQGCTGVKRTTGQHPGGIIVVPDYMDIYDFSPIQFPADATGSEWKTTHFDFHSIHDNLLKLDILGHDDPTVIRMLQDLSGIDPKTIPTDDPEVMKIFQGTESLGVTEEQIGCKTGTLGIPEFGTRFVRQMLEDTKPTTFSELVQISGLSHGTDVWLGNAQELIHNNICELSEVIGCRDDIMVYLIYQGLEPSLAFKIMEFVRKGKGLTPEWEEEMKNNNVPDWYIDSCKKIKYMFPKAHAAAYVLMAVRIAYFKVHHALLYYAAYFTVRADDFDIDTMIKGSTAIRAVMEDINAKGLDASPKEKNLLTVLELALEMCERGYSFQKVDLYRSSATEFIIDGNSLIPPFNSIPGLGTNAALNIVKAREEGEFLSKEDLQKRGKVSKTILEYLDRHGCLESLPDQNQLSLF
RecQ-like DNA helicase BLM (Homo sapiens), sequence (P54132 whole entry, looked up): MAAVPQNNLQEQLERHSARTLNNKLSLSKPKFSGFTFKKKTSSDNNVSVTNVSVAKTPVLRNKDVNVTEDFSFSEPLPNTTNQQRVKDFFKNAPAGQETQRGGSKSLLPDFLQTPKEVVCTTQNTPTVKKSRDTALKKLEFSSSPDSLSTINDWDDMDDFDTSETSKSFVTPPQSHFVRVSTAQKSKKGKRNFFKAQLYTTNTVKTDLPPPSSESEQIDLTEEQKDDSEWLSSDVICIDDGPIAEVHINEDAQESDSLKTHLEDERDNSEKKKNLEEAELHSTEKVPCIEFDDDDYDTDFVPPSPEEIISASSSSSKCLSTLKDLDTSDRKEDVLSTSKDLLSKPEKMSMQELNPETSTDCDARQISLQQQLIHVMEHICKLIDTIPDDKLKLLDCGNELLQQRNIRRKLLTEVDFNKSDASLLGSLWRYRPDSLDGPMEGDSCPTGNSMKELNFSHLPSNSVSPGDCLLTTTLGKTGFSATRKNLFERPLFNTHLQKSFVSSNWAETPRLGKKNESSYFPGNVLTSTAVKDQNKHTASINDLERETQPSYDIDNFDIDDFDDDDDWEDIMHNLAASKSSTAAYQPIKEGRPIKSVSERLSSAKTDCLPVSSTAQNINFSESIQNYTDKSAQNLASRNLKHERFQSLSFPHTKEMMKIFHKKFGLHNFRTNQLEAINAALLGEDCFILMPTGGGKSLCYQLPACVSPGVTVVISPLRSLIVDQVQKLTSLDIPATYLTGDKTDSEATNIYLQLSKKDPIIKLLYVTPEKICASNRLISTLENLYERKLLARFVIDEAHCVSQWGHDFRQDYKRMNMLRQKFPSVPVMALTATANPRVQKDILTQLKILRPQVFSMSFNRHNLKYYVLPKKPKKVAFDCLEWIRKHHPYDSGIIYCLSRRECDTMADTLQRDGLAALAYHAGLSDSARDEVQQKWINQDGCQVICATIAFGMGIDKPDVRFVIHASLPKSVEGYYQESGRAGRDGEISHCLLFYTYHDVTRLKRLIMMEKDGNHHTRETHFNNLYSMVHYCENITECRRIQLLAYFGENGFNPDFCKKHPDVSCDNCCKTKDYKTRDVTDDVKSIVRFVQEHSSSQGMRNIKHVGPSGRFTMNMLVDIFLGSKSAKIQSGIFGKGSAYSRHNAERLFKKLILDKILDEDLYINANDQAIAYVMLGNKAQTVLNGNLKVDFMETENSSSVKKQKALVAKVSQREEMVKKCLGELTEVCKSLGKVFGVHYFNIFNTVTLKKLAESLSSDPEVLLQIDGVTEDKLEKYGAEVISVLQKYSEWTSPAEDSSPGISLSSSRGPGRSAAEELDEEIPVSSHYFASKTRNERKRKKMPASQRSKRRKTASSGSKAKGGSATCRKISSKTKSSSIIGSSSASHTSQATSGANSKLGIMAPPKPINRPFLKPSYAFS
Tumor susceptibility gene 101 protein (Homo sapiens), sequence (Q99816 whole entry, looked up, the tested form may be a part): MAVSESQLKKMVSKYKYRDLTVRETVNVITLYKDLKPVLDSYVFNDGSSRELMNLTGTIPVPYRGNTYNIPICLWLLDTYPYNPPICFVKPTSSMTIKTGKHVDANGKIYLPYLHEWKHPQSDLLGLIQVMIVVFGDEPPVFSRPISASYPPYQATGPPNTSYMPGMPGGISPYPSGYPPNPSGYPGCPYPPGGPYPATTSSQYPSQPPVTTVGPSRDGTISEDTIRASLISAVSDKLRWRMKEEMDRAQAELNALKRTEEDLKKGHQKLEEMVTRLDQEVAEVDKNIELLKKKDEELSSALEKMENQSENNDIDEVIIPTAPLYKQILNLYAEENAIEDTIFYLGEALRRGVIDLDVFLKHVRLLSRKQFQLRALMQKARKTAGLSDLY
Ferritin light chain (Equus caballus), sequence (P02791 2-175 limits assumed): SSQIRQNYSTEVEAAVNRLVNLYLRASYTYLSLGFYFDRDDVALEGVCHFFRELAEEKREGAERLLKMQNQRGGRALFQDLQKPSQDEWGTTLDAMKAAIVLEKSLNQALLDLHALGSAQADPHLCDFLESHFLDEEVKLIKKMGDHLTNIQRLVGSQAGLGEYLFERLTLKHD

As for `COc1ccccc1N1CCN(CCCNc2cc(=O)n(C)c(=O)n2C)CC1`, the result in experiment [1], in experiment [2], in [4], in [7], in [8] and in experiment [9] was inactive. Besides, the Potency result in experiment [3], in experiment [5] and in [6] was “inactive” throughout.
`NC(N)=Nc1nc(CSCC/C(N)=N/S(N)(=O)=O)cs1`: the molecule was called inactive in experiment [1], in experiment [2], in experiment [4], in experiment [7], in [8] and in experiment [9]. Also, the Potency result in experiment [3], in experiment [5] and in experiment [6] was “inactive” in each case.
Consider `Clc1ccc(C(c2ccc(Cl)cc2)n2cc[n+](CC(OCc3ccc(Cl)cc3Cl)c3ccc(Cl)cc3Cl)c2)cc1` (stereo not drawn), for which the Potency entry in experiment [3] was “inactive”. The call in experiment [8] and in [9] was inactive.
Take `CC(=O)O[C@]1(C(C)=O)CC[C@H]2[C@@H]3C=C(Cl)C4=CC(=O)[C@@H]5C[C@@H]5[C@]4(C)[C@H]3CC[C@@]21C`: the Potency result in experiment [3] and in experiment [5] was “inactive” each time. In addition, the molecule was called inactive in experiment [4], in experiment [7], in [8] and in experiment [9].
Turning to `Clc1ccc(Cn2c(CN3CCCC3)nc3ccccc32)cc1`, the molecule was classed as inactive in experiment [2], in experiment [4], in [7], in experiment [8] and in experiment [9]. Further, the Potency entry in [3], in experiment [5] and in [6] was “inactive” each time.
For the molecule `CC1(C)CCC2=C(O1)c1ccccc1C(=O)C2=O`, the call in [2], in experiment [4], in experiment [7], in [8] and in experiment [9] was inactive. Also, in [10], the Potency was 25.1 µM (active). Moreover, the Potency entry in experiment [3] is “inactive”.
In the case of `CN(C)CCC(c1ccccc1)c1ccccn1` (stereo not drawn), the outcome in [1], in [2], in experiment [4], in [7], in [8] and in experiment [9] was inactive. For the same molecule, the Potency result in experiment [10], in experiment [3], in [5] and in experiment [6] was “inactive” throughout.
`Cc1cccc(C)c1OCC(C)N` (stereo not drawn): the molecule was called inactive in [2], in [4], in [7], in experiment [8] and in experiment [9]. Moreover, the Potency result in experiment [10], in experiment [3], in [5] and in [6] was “inactive” in each case.
As to `O=c1c(-c2ccc(O)cc2)coc2cc(O)ccc12`, the molecule was classed as inactive in [1], in experiment [2], in experiment [4], in [7], in experiment [8] and in [9]. The Potency result in experiment [3], in experiment [5] and in experiment [6] was “inactive” each time.
Turning to `CCN(CC)CCOC(=O)c1ccc(N)cc1`, the result in experiment [1], in experiment [2], in experiment [4], in experiment [7], in [8] and in [9] was inactive. Also, the Potency entry in [3], in experiment [5] and in [6] was “inactive” throughout.
For the molecule `NCCS`, the outcome in [1], in [2], in [4], in [7], in [8] and in experiment [9] was inactive. Further, the Potency entry in [3], in experiment [5] and in [6] was “inactive” each time.
With `CC/C(=C(\c1ccccc1)c1ccc(OCCN(C)C)cc1)c1ccccc1`, the call in [1], in [2], in experiment [7] and in [9] was inactive. The Potency in experiment [6] was 17.8 µM (active).
For the molecule `CCCCCN(C)CCC(O)(P(=O)(O)O)P(=O)(O)O`, the Potency entry in experiment [3] and in experiment [5] was “inactive” each time. For the same molecule, the call in experiment [4], in experiment [7], in experiment [8] and in [9] was inactive.
Regarding `CC(=O)c1ccc(S(=O)(=O)NC(=O)NC2CCCCC2)cc1`, the call in [1], in experiment [2], in experiment [4], in experiment [7], in [8] and in experiment [9] was inactive. The Potency result in experiment [3], in [5] and in [6] was “inactive” in each case.
Consider `O=C(O)CCc1nc(-c2ccccc2)c(-c2ccccc2)o1`, for which the call in experiment [1], in experiment [2], in [4], in experiment [7], in experiment [8] and in experiment [9] was inactive. Besides, the Potency result in experiment [10], in [3], in experiment [5] and in experiment [6] was “inactive” each time.
Consider `COc1cccc(-c2cc(=O)c3ccccc3o2)c1N`, for which the molecule was classed as inactive in experiment [1], in experiment [2], in [4], in experiment [7], in experiment [8] and in experiment [9]. Also, the Potency result in [3] and in [5] was “inactive” each time.
Take `CCCCC1C(=O)N(c2ccccc2)N(c2ccccc2)C1=O`: the molecule was called inactive in experiment [2], in experiment [4], in experiment [7], in experiment [8] and in [9]. The Potency entry in experiment [3], in [5] and in experiment [6] was “inactive” throughout.
As to `CCN(CC)C(=O)c1ccc(O)c(OC)c1`, the call in [1], in experiment [2], in experiment [4], in experiment [7], in experiment [8] and in experiment [9] was inactive. Also, the Potency entry in experiment [3], in [5] and in [6] was “inactive” in each case.

For the origin of these results see PubChem BioAssay (NCATS).
